{"source": "PubChem BioAssay (Tox21)", "note": "Several values for one entry are separate records, joined by “and”; a condition that tells them apart may be missing. Equal values may be shown once. Results filed as inconclusive are left out. Some structures have more than one record in an assay (separate samples or runs), and their calls can disagree. Activity calls are given as the source filed them. The call rests on the fitted dose curve; in most records, active means well fitted inhibition curve with a large enough effect in the repeat runs; inconclusive means weak or mixed curves; inactive means no such curve, though single readings can be large or run the other way. On the % scale 0 is the no-effect control and ±100 the full control effect; potency means the concentration at half of the fitted maximal effect.", "data": [{"target": "Cytochrome P450 2C19 (Homo sapiens) (UniProt P33261)", "sequence (P33261 whole entry, looked up)": "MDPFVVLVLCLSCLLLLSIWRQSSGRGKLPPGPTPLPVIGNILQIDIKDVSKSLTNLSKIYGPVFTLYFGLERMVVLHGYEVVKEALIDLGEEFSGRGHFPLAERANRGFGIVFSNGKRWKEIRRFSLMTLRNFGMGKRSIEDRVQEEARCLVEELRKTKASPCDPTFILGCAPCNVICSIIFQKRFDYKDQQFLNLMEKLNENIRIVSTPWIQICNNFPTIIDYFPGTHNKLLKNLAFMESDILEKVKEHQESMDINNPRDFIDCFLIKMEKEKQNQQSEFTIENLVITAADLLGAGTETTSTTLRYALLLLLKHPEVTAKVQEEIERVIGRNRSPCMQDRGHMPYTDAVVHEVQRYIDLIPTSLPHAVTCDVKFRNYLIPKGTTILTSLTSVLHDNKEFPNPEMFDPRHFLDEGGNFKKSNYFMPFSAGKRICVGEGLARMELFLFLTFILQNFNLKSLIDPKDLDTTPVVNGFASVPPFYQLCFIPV", "test": "Cytochrome P450 Family 2 Subfamily C Member 19 (CYP2C19) small molecule antagonists: luciferase reporter qHTS assay (AID 1671197); further: nearly all actives have a fitted effect of over 65% in size", "conditions": "P450-Glo CYP2C19 enzyme, luciferin luminescence, 1 h; series mostly up to 115 µM; activity change, negative = inhibition: at the top concentration", "description": "National Center for Advancing Translational Sciences [NCATS]\nU.S. Environmental Protection Agency [EPA]\nNational Institutes of Environmental Health Sciences [NIEHS]\nNational Toxicology Program [NTP]\nU.S. Food and Drug Administration [FDA]\nCytochrome P450 (CYP) enzymes are membrane-bound hemeproteins that play a key role in metabolism of drugs and xenobiotics. Evaluation of the effect of chemicals on CYP isozymes is useful to minimize the adverse drug reactions and toxicities in drug development process. Tox21 chemicals were tested for their effect on CYP enzyme activities by using P450-Glo (TM) screening systems (Promega Corporation, Madison, WI). These systems provide a luminescent method containing proluciferin substrates and are converted to luciferin products by CYP isozymes. The luciferin products formed are detected with a luciferin detection reagent, and the amount of light produced is proportional to CYP activity. P450-Glo (TM) CYP2C19 screening system (Catalog. No. V9880) was used to detect the compounds that interfere in CYP2C19 activity. The positive control compound used for CYP2C19 assay is ketoconazole (Sigma-Aldrich, St. Louis, MO).\nTox21 Assay Protocol Summary:\nTwo ul of enzyme-substrate mix was dispensed into medium binding white/solid 1536-well plates (Greiner Bio-One North America Inc., Monroe, NC) using a BioRaptr Flying Reagent Dispenser (FRD, Beckman Coulter, Brea, CA). Compounds dissolved in DMSO and positive control (ketoconazole) were transferred to the assay plates at 23 nl using a Pintool station (Wako, San Diego, CA). The assay plates were incubated at room temperature for 10 min. Then 2 ul of NADPH regeneration solution was added to each well of the assay plates using an FRD and incubated at 37C for 1 h. The reaction was stopped by adding 4 ul of detection reagent using an FRD and after 20 min incubation at room temperature the luminescence signal was measured using a ViewLux plate reader (Perkin Elmer, Shelton, CT). Data were expressed as relative luminescence units.", "values": [{"compound": "O=C(O)c1ccc(O)cc1", "activity change, negative = inhibition": "-9.83% (inactive)"}, {"compound": "C=CCNCC=C", "Potency": "39.8 µM (active)"}, {"compound": "Cc1ccc(S(=O)(=O)NCl)cc1", "activity change, negative = inhibition": "-16.8% (inactive)"}, {"compound": "C=CC(C)(O)CCC=C(C)C", "note": "(stereo not given)", "activity change, negative = inhibition": "-23.5% (inactive)"}, {"compound": "ClC/C=C/CCl", "Potency": "inactive"}, {"compound": "Cc1ccc(C)c(O)c1", "Potency": "30.9 µM (active) and inactive"}, {"compound": "[O-]/[N+](=N\\O)c1ccccc1", "Potency": "62.7 µM (active) and 39.9 µM (active)"}, {"compound": "C[C@]12CC[C@@H]3c4ccc(O)cc4CC[C@H]3[C@@H]1CC[C@@H]2O", "Potency": "7.95 µM (active) and 5.64 µM (active)"}, {"compound": "C=CCOC(=O)C(=C)C", "Potency": "inactive"}, {"compound": "Oc1ccc(C(c2ccc(O)cc2)C(Cl)(Cl)Cl)cc1", "Potency": "17.8 µM (active) and 20 µM (active)"}, {"compound": "C=CN1CCCC1=O", "activity change, negative = inhibition": "-0.441% (inactive)"}, {"compound": "NCCOCCO", "activity change, negative = inhibition": "-24.8% (inactive)"}, {"compound": "c1ccc2c(c1)ccc1cc3c(ccc4ccccc43)cc12", "Potency": "inactive"}, {"compound": "O=[Se](O)O", "activity change, negative = inhibition": "-23.6% [at 23.6 µM] (inactive)", "Potency": "56.5 µM (active)"}, {"compound": "Nc1ccc(N)c(Cl)c1", "Potency": "3.17 µM (active) and 5.03 µM (active)"}, {"compound": "O=C(O)CCCCCCCCCCCC(=O)O", "Potency": "17.6 µM (active) and 39.9 µM (active)"}, {"compound": "CCCCCCC(C)O", "note": "(stereo not given)", "activity change, negative = inhibition": "-26% (inactive)"}, {"compound": "O=C(O)c1cc(=O)[nH]c(=O)[nH]1", "Potency": "40 µM (active) and inactive"}, {"compound": "CCCCCC1C(=O)CCC1CC(=O)OC", "note": "(stereo not given)", "Potency": "993 nM (active) and 3.56 µM (active)"}, {"compound": "CC(=O)Oc1ccc(C(c2ccc(OC(C)=O)cc2)c2ccccn2)cc1", "Potency": "7.92 µM (active) and 24.5 µM (active)"}, {"compound": "COC(=O)CC(=O)OC", "Potency": "41.6 µM (active) and inactive"}, {"compound": "C1COCCN1", "Potency": "inactive"}, {"compound": "O=Cc1ccccc1C=O", "activity change, negative = inhibition": "0.201% [at 52.9 µM] (inactive)"}, {"compound": "O=S1(=O)CCCO1", "Potency": "inactive"}, {"compound": "Nc1cc(Cl)c(N)c(Cl)c1", "Potency": "8.86 µM (active) and 71 µM (active)"}, {"compound": "CC(=O)O[C@]1(C(C)=O)CC[C@H]2[C@@H]3C=C(C)C4=CC(=O)CC[C@]4(C)[C@H]3CC[C@@]21C", "Potency": "7.1 µM (active) and 6.92 µM (active)"}, {"compound": "CCCOCCO", "Potency": "inactive"}, {"compound": "CN(C)C", "Potency": "inactive"}, {"compound": "c1ccc2ncccc2c1", "Potency": "inactive"}, {"compound": "Cc1cccc(Nc2ccccc2C(=O)O)c1C", "Potency": "inactive"}, {"compound": "OCCNCCO", "Potency": "inactive"}, {"compound": "Cc1ccc(C(C)(C)C)c(O)c1", "Potency": "30.7 µM (active) and 39.9 µM (active)"}, {"compound": "C=C1C[C@H]2[C@@H]3C=C(C)C4=CC(=O)CC[C@]4(C)[C@H]3CC[C@]2(C)[C@@]1(OC(C)=O)C(C)=O", "Potency": "28.9 µM (active) and 9.77 µM (active)"}, {"compound": "CC1=CC(C)(C)Nc2ccccc21", "Potency": "75.6 µM (active)"}, {"compound": "C[C@]12CC[C@@H]3c4ccc(O)cc4CC[C@H]3[C@@H]1CC[C@H]2O", "Potency": "4.06 µM (active) and 17.8 µM (active)"}, {"compound": "CC(=O)Oc1c(C)c(C)c2c(c1C)CC[C@@](C)(CCC[C@H](C)CCC[C@H](C)CCCC(C)C)O2", "Potency": "inactive"}, {"compound": "CCCCCCCCCCC(CO)CCCCCCCC", "note": "(stereo not given)", "Potency": "inactive"}, {"compound": "C=C[Si](OCCOC)(OCCOC)OCCOC", "Potency": "inactive"}, {"compound": "CC/C=C\\C/C=C\\C/C=C\\CCCCCCCC(=O)O", "Potency": "31.4 µM (active)"}]}]}
